Values joined by “and” are separate entries in the source; they are usually repeats but may differ in a detail not shown here. Equal entries are not always repeated. The whole screen tested about 16,000 compounds, of which about 5,700 (36%) were called active. Another 24% or so got no clear call; they are omitted. Calls come from the whole dose curve; as a rule, active = well fitted curve in the direction sought with a large enough effect; inconclusive = small, poorly fitted or top-dose-only effect, or effect the other way; inactive = no such curve, though single readings can be large or run the other way. The list shows a part of the results. Peptide text beside a SMILES is read from it.
% is set by controls: 0 for no effect and ±100 for the full control effect.

In the assay the target is Cytochrome P450 1A2 (Homo sapiens) (UniProt P05177). Description: Cytochrome panel assay with activity outcomes. Conditions: recombinant CYP, pro-luciferin dealkylation, luminescence, p450-cyp1a2; series mostly up to 57.1 µM.
Chain of Cytochrome P450 1A2 (Homo sapiens) (P05177 whole entry, looked up): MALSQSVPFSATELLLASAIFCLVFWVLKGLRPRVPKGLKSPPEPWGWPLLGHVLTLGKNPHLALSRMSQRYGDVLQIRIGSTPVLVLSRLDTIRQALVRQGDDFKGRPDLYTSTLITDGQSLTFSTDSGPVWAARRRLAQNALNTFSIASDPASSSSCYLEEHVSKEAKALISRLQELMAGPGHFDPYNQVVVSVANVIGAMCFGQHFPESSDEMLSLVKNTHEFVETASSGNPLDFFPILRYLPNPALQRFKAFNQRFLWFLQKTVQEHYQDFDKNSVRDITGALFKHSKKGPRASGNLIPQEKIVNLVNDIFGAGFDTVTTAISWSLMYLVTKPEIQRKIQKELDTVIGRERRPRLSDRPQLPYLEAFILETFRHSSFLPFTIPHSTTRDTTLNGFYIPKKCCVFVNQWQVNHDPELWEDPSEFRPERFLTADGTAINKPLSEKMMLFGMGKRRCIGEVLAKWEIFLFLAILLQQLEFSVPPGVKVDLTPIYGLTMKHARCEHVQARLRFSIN
On to `CN1CCN(c2ncc3nc(-c4cc(F)cc(F)c4)c(=O)n(CCc4ccccc4)c3n2)CC1`, for which the AC50 entry was “inactive”. Turning to `C=C[C@H](N)CCC(=O)O`, the AC50 entry was “inactive”. On the same count and under the same terms, to `COC(=O)N1CCC2(CCN(Cc3nccs3)CC2)CC1` belongs “inactive”; to `CN1[C@@H]2CC[C@H]1CC(OC(c1ccccc1)c1ccccc1)C2` (stereo partly drawn), “inactive”. On to `Cc1cc2nnc(SCCCCN3C(=O)c4ccccc4C3=O)n2c2ccccc12`, for which the AC50 was 15.8 µM (active). Take `C[C@@H](N1CCOCC1)[C@@](O)(c1ccccc1)c1ccccn1`: the activity, negative = inhibition was -2.48% [at 2.29 µM] (inactive). In the case of `CCCCC(=O)Nc1sc2c(c1C(=O)OCC)CCC(C=O)=C2Cl`, the AC50 was 2.51 µM (active). In the case of `CC(=O)Nc1c(I)c(C(=O)N[C@H]2[C@@H](O)[C@H](O)[C@H](CO)O[C@@H]2O)c(I)c(N(C)C(C)=O)c1I`, the activity, negative = inhibition is -14.8% [at 25.6 µM] (inactive). Consider `COc1ccc(COC(=O)N/N=C2/C[C@@H](O)[C@@H](O)[C@@H]3[C@@H]4C(=O)N(C(C)(C)C)C(=O)[C@H]4CC[C@@H]23)cc1`, for which the activity, negative = inhibition was -55.1% [at 11.4 µM] (inactive). In the case of `COc1ccccc1CNc1ncnc2ccc(-c3ccccc3OC)cc12`, the AC50 was 1 µM (active). `COc1cccc(C(CC(=O)Nc2cccc3ccccc23)NC(=O)c2ccccc2)c1` (stereo not drawn): the AC50 entry is “inactive”. `O=C1CCCC=C1[C@@H](O)COCc1ccccc1`: the activity, negative = inhibition was -6.11% [at 11.4 µM] (inactive).

`CS(=O)(=O)c1cnc2c(-c3ccc(F)cc3)cnn2c1N`: the AC50 was 3.55 µM (active). As for `COc1ccc2nc(N)sc2c1`, the AC50 is 12.6 µM (active).

As to `COc1ccc(NC(=O)c2ccc(C(=O)c3cc(OC)ccc3OC)cc2)cc1`, the AC50 entry is “inactive”.

Take `CCCCCCCCCCCCCCCC(=O)NC(C)C`: the AC50 entry is “inactive”. On to `Cc1cc(C)n(-c2ccc(C(=O)Nc3cc(C(F)(F)F)ccc3N3CCOCC3)cc2)n1`, for which the AC50 entry was “inactive”. Same read-out and setting: to `Cc1cccc(NC(=O)CSc2nc(-c3ccccc3)c(C#N)c(=O)[nH]2)c1C` belongs “inactive”; to `CC1(C)CC(NC(=O)c2ccc3c(c2)OCO3)CC(C)(C)N1`, “inactive”. For `CC(C)C(=O)Nc1ccc(C(=O)NNC(=O)CCCOc2ccc(Cl)cc2Cl)cc1`, the AC50 entry is “inactive”. On to `CC(C)CCOc1ccc(NC(=O)C2OC3OC(C)(C)OC3C3OC(C)(C)OC23)cc1` (stereo not drawn), for which the AC50 result is “inactive”. For the compound `CCN1CCN(c2nc3ccccc3nc2C(C#N)C(=O)OC2CCCCC2)CC1` (stereo not drawn), the AC50 result is “inactive”. Regarding `COc1ccccc1-c1cc(NCc2ccccc2)ncn1`, the AC50 is 2.51 µM (active). Regarding `Cc1cc2ccccn2c1C(=O)c1ccc(Cl)cc1`, the AC50 is 3.16 µM (active). Consider `O=C(NCCN1CCN(Cc2ccccc2)CC1)C1c2ccccc2C(=O)N2CCc3ccccc3C12` (stereo not drawn), for which the AC50 result is “inactive”.

In the case of `Cc1cc(C(C#N)c2cccc(Cl)c2)n2ncnc2n1` (stereo not drawn), the AC50 is 5.01 µM (active).

Regarding `O=C(CSc1ccccc1)Nc1ccc(N2CCN(c3ccccc3)CC2)c(F)c1`, the AC50 entry was “inactive”.

For `COc1ccc(-n2c(=O)c(-c3cccs3)nc3cncnc32)cc1`, the AC50 is 10 µM (active). With `O[C@H](C[C@@H]1CCCCN1)c1ccc2c(c1)oc1ccccc12`, the activity, negative = inhibition is -10.4% [at 2.29 µM] (inactive). With `O[C@@](CCN1CCCCC1)(c1ccccc1)C1CCCCC1`, the AC50 result was “inactive”.

Consider `CC1CCN(c2ccccc2NC(=S)NC(=O)c2cccs2)CC1`, for which the AC50 is 7.08 µM (active).

With `CCOC(=O)c1c(-c2ccccc2)cn2ccccc12`, the AC50 was 0.501 µM (active). `Cc1ccc2[nH]c3nc(CCCn4ccnc4-c4ccccc4)nnc3c2c1`: the activity, negative = inhibition was -11.9% [at 11.4 µM] (inactive). As to `COc1cc2nc3c(c([Si](C)(C)C(C)(C)C)c2cc1OC)Cn1c-3cccc1=O`, the AC50 is 5.01 µM (active).

As to `Cc1ccc2nc(/C(C#N)=C\c3ccc(OC(=O)c4cccs4)cc3)[nH]c2c1`, the concentration at half-maximal activity (AC50) is 2.51 µM (active). On to `O=[N+]([O-])c1cccnc1NCCNc1ncc(C(F)(F)F)cc1Cl`, for which the AC50 was 2 µM (active). As to `CN(C)c1ccc(-c2nccc(NCc3ccccc3)n2)cc1`, the AC50 was 1.26 µM (active). Consider `Cc1cnnn1-c1ccc(C(=O)CCl)cc1`, for which the half-maximal activity concentration (AC50) is 2.82 µM (active).

As for `C[C@H](C(=O)c1ccccc1)[C@@H](c1ccccc1)N1CCOCC1`, the activity, negative = inhibition is -14.9% [at 11.4 µM] (inactive). On to `COc1cccc(C(=O)n2c(SC)nc3cc4c(cc32)OCCO4)c1`, for which the half-maximal activity concentration (AC50) is 5.01 µM (active). For `CCCNC(=O)NS(=O)(=O)c1ccc(Cl)cc1`, the activity, negative = inhibition was -1.12% [at 25.6 µM] (inactive).

Turning to `CCc1cccc2c3c([nH]c12)[C@@](CC)(CC(=O)O)OCC3`, the activity, negative = inhibition is -10.3% [at 25.6 µM] (inactive).

On to `O=C(O)C1C2C=CC3(CN(Cc4ccccn4)C(=O)C13)O2` (stereo not drawn), for which the AC50 result was “inactive”. With `O=c1[nH]c(=O)n(Cc2ccco2)c2c1C(C(F)(F)F)(C(F)(F)F)N=C(CCC1CCCCC1)N2`, the AC50 entry is “inactive”.

On to `c1nc(NC2CCNCC2)c2cc(-c3ccc4c(c3)OCO4)ccc2n1`, for which the half-maximal activity concentration (AC50) was 12.6 µM (active). `CC[C@H](Cc1c(I)cc(I)c(N)c1I)C(=O)O`: the AC50 was 12.6 µM (active). For `CCc1cc2c(nc1CC)CCN(CC/C(C)=N/O[C@@H](C)c1cn([C@@H]3COC[C@@H]3O)nn1)C2`, the activity, negative = inhibition was -1.13% [at 11.4 µM] (inactive). On to `O=C1C(=O)N(Cc2ccc(Cl)c(Cl)c2)c2ccccc21`, for which the concentration at half-maximal activity (AC50) is 12.6 µM (active).

As to `CC(=O)Nc1ccc(N2CCCCC2)cc1`, the AC50 was 14.1 µM (active).

As for `CCOc1cc(/C=C2\N=C(C)OC2=O)cc(Br)c1OCC(=O)OC`, the AC50 was 17.8 µM (active).

For the compound `Cc1[nH]c2ccccc2c1-c1cc(-c2cc(-c3c(C)[nH]c4ccccc34)nc(N)n2)nc(N)n1`, the AC50 is 0.398 µM (active). As to `C[C@H]1CC[C@H]2C(=O)N3[C@H](c4ccc(Br)cc4)[C@@H](C)CC[C@H]3C(=O)N2[C@@H]1c1ccc(Br)cc1`, the activity, negative = inhibition is -10.6% [at 11.4 µM] (inactive).

As for `CCC1Oc2ccccc2N(CC(=O)NCCCN2CCCCC2C)C1=O` (stereo not drawn), the AC50 result is “inactive”. `COc1ccc(C(C)=O)c(OC(=O)c2ccco2)c1`: the AC50 is 2 µM (active).

In the case of `O=C(CCN1C(=O)/C(=C/c2cccc(Br)c2)SC1=S)NNC(=O)c1cccnc1`, the AC50 result was “inactive”. Same read-out and setting: to `Cc1ccc(Nc2ncccc2C(=O)NCc2cccs2)c(C)c1` belongs 1 µM (active); to `CN(C)CCO[C@@H](c1ccc(Cl)cc1)c1ccccn1`, “inactive”. Consider `CC(=O)N[C@@H](CC(=O)O)C(=O)N[C@@H](CCC(=O)O)C(=O)O` (Ac-Asp-Glu-OH), for which the AC50 entry is “inactive”. For `CCc1ccc(/C=C\C(=O)N2CCc3ccccc3C2)cc1`, the AC50 was 14.1 µM (active). Turning to `COc1cc2nc(N3CCN(C(=O)[C@@H]4CCCO4)CC3)nc(N)c2cc1OC`, the AC50 result is “inactive”. As for `Cc1cc(C(=O)C(=O)NC(C)C)c(C)n1-c1ccc([N+](=O)[O-])cc1`, the AC50 result is “inactive”. Consider `CC(=O)Nc1sc2c(c1C(N)=O)CCCC2`, for which the half-maximal activity concentration (AC50) is 3.16 µM (active). `O=C(COc1ccc(-c2ccccc2)cc1)N/N=C/c1ccccc1Br`: the AC50 was 5.01 µM (active). For `COC(=O)[C@@H]1CC[C@H](C)[C@@H](c2ccc(C)cc2)N1C(=O)c1ccc(/C=N\O[C@@H](C)c2cn([C@H](CO)Cc3ccccc3)nn2)cc1`, the activity, negative = inhibition was -8.03% [at 11.4 µM] (inactive) and -18.7% [at 11.4 µM] (inactive). Take `CN1CCN(c2nc(-c3ccoc3)nc3ccccc23)CC1`: the AC50 was 1.26 µM (active). Still for that read-out and setting: to `O=C(COc1ccc([N+](=O)[O-])cc1)Nc1ccc(C(=O)NCc2cccnc2)cc1` belongs “inactive”. Turning to `O=c1c(-c2ccc(F)cc2)nc2cnc(N3CCOCC3)nc2n1C[C@H]1CCCO1`, the concentration at half-maximal activity (AC50) was 1.58 µM (active). Turning to `Clc1ccc(CSc2nnc(-c3sccc3-n3cccc3)o2)cc1`, the concentration at half-maximal activity (AC50) is 2.82 µM (active). Regarding `C[C@H](c1ccccc1)N1C(=O)[C@H]2[C@@H]3[C@H](O)[C@H](O)CC(=O)[C@H]3CC[C@H]2C1=O`, the activity, negative = inhibition is -6.45% [at 11.4 µM] (inactive).

As to `Cc1cc(C)cc(-n2nnnc2-c2cn(C)nc2C(F)(F)F)c1`, the AC50 entry is “inactive”. For `N[C@@H](Cc1cc(CP(=O)(O)O)cc(-c2ccccc2Cl)c1)C(=O)O`, the AC50 result is “inactive”. For the compound `N#Cc1nc(-c2ccc(OCc3ccccc3)cc2)oc1NCCN1CCOCC1`, the AC50 entry is “inactive”. Same read-out and setting: to `CC(C)(C)NC(=S)Nc1ccc(Nc2ccccc2)cc1` belongs 14.1 µM (active).

With `CCCCC1CCC(c2nc(-c3ccccn3)no2)CC1` (stereo not drawn), the concentration at half-maximal activity (AC50) is 28.2 µM (active).

With `CCC(Sc1ncccc1C(=O)O)C(=O)N1CCOCC1` (stereo not drawn), the AC50 entry is “inactive”. `COCCNc1cc(-c2c(C)noc2C)ncn1`: the AC50 was 10 µM (active). As for `O=C(N/N=C/c1ccc([N+](=O)[O-])o1)c1cc(-c2ccncc2)nc2ccccc12`, the AC50 is 15.8 µM (active). As to `CCOC(=O)C1C(=O)C=C(/C=C/c2ccccc2)CC1c1ccc(Cl)cc1` (stereo not drawn), the half-maximal activity concentration (AC50) is 5.01 µM (active).

As to `CCSC[C@@H](N)C(=O)O`, the activity, negative = inhibition was -1.61% [at 2.29 µM] (inactive).

On to `COc1ncc2nc(-c3ccc(F)cc3)c(=O)n(Cc3ccc(F)cc3)c2n1`, for which the AC50 is 1.58 µM (active). In the case of `COc1ccc(CCNC(=O)CCN2C(=O)C(C)Oc3ccc(C)cc32)cc1OC` (stereo not drawn), the AC50 result was “inactive”.

For `Oc1[nH]c2ccccc2c1/C=N/c1nccs1`, the AC50 was 0.251 µM (active). As to `O=S(=O)(Nc1ccc2oc(-c3ccccc3)nc2c1)c1ccccc1`, the AC50 was 5.01 µM (active). For `Cn1nc(-c2ccc(N3CCOCC3)c(NS(=O)(=O)c3ccc(Cl)cc3)c2)c2ccccc2c1=O`, the AC50 result is “inactive”. Still for that read-out and setting: to `Oc1ccc(Cc2cc(Cl)cc(Cl)c2O)cc1Cl` belongs 1.58 µM (active); to `Cc1cc(C)n2nc(SCc3cc(=O)oc4ccc5ccccc5c34)nc2n1`, 5.62 µM (active); to `COc1cnc(SCc2ccc(Cl)cc2)nc1Cl`, 12.6 µM (active). With `OC(CN1CCCCC1)CN1CCCCC1`, the AC50 entry is “inactive”. Take `O=C(O)c1cc(N=Cc2ccccc2O)cc(C(=O)O)c1`: the activity, negative = inhibition was -12.6% [at 11.4 µM] (inactive).

On to `Cc1ccc(C)c(CN2C(=O)C3CCCN3c3ccc(C#N)cc32)c1` (stereo not drawn), for which the AC50 was 12.6 µM (active). Regarding `CC(C)CCNC(=O)Cc1ccccc1[N+](=O)[O-]`, the AC50 entry was “inactive”. Take `CCC(C)(C)n1nnnc1C(c1ccc(C)cc1)N1CCC(C)CC1` (stereo not drawn): the AC50 result is “inactive”. For the compound `COc1ccccc1CNCc1cccs1`, the AC50 is 0.251 µM (active). `CC(C)(C)c1ccc(C(=O)NCCC(=O)NCc2ccco2)cc1`: the AC50 was 1.58 µM (active). Take `CC1CCN(CCCCOc2ccccc2[N+](=O)[O-])CC1`: the AC50 result is “inactive”. On to `CN(C)[C@@H]1C(=O)C(C(N)=O)=C(O)[C@]2(O)C(=O)C3=C(O)c4c(O)ccc(Cl)c4[C@H](O)[C@H]3C[C@@H]12`, for which the AC50 entry is “inactive”. Still for that read-out and setting: to `COc1ccc(NC(=O)COC(=O)Cn2c(C)nc3ccccc32)cc1OC` belongs “inactive”. `O=C(Nc1ccccc1)C(Cc1ccccc1)NC(=O)C12CC3CC(CC(C3)C1)C2` (stereo not drawn): the AC50 entry was “inactive”.

What is called AC50 is the concentration at which the activity in the assay is half-maximal.
